High-throughput results as filed in PubChem.
Only some compounds are listed: those with a hit (about 3.9% of all), similar ones and a draw of the others.
HIF activator – HIF pathway transcriptional activators, primary screen, cell-based, U2OS HRE-luciferase, luminescence; U2OS HRE-luciferase reporter; normalized: DMSO 0%, desferrioxamine 100%; activation, % at 7.5 µM (by protocol); 0.32% of 300,000 active;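 active = mean activation of at least 10% of the iron chelator positive control signal, with at least half of replicates also reaching 10%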
AHR act – AHR activators, primary screen, cell-based, luminescence, luciferase reporter, human. 2.5% of 320,000 active. activation, % at 5 µM. AHR-responsive luciferase reporter cells. AID 2796, 2010; in the data active = activation above about 47%
CR mimetic SO – reduction of superoxide in aged yeast, primary screen, HTS; S. cerevisiae aged cells, superoxide DHE fluorescence; stronger effect = lower value; superoxide response (% of plate mean), % at 10 µM; 0.18% of 330,000 active;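 active = superoxide response under a set limit, about three screen SD below normal, cut at about 65% in these data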;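 note: yeast aged for seven days with compound at 30 °C before DHE staining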
PLCb3 inh – human PLC-beta3 inhibitors, primary screen, biochemical, fluorescence. 1-phosphatidylinositol 4,5-bisphosphate phosphodiesterase beta-3 (Homo sapiens), Q01970. AID 720704, 2013. Purified PLC-beta3, fluorogenic substrate. 0.18% of 370,000 active. inhibition, % at 12.2 µM
PLCg1 inh – PLC-gamma1 enzyme inhibitors, primary screen, biochemical, fluorescence, purified enzyme | AID 720700, 2013 | 0.84% of 370,000 active | inhibition, % at 12.2 µM | 1-phosphatidylinositol 4,5-bisphosphate phosphodiesterase gamma-1 (Homo sapiens), P19174 | fluorogenic substrate; in the data active = inhibition above about 9.5%
Target sequence (P19174 whole entry, looked up): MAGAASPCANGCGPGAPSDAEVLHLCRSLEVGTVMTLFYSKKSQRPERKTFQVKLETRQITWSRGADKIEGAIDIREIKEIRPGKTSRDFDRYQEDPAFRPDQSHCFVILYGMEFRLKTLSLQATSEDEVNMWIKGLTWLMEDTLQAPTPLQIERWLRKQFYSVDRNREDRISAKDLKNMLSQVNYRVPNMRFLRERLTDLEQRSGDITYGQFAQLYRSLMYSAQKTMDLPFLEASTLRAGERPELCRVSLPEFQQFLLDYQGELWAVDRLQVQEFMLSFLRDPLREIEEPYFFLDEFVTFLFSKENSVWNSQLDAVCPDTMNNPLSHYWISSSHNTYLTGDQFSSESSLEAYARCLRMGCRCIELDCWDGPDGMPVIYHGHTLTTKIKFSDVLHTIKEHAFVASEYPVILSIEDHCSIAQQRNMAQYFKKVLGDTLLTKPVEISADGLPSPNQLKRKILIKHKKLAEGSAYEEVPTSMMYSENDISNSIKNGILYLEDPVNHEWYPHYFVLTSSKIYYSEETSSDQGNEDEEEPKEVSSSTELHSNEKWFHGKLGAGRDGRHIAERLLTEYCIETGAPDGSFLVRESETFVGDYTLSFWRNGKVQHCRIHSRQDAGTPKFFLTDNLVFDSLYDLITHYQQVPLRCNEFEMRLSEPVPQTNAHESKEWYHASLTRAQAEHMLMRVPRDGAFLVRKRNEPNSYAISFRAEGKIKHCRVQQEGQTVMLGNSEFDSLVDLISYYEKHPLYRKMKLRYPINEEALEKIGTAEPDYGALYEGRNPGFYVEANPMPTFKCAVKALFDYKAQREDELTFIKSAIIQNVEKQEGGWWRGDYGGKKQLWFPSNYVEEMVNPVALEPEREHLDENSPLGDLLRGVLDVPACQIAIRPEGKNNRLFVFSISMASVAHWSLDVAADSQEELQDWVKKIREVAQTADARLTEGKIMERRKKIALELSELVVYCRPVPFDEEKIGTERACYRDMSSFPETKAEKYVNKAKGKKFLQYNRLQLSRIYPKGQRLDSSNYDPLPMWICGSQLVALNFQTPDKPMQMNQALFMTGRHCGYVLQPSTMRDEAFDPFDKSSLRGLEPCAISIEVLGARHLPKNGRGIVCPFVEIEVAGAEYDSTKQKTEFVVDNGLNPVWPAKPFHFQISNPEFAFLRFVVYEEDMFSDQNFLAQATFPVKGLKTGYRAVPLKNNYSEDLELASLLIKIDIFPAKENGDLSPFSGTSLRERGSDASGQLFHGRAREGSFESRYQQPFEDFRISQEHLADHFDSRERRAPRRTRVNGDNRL
HGIII-sPLA2 inh – human group III sPLA2 inhibitors, primary screen, biochemical, QFRET, BODIPY PC-A2 liposome substrate; 0.56% of 370,000 active; inhibition, % at 12.2 µM; QFRET BODIPY PC-A2 liposome hydrolysis, fluorescence; Group 3 secretory phospholipase A2 (Homo sapiens), Q9NZ20;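 active = inhibition above mean plus 3 SD of compounds lying within the high and low control bounds, cut at about 19% in these data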
PLCg1 ctr – PLC-gamma1 enzyme inhibitors, counter-screen for PLC-beta3 inhibitor project, biochemical, fluorescence. shares compounds with PLCg1 inh. purified PLC-gamma1, fluorogenic substrate. inhibition, % at 12.3 µM. 3.1% of 3,300 active; in the data active = inhibition above about 9.5%
PLCb3 confirm – PLC-beta3 inhibitor confirmation, biochemical, fluorescence, purified enzyme; shares compounds with PLCg1 inh; fluorogenic substrate fluorescence; inhibition, % at 12.3 µM; 1% of 3,300 active; AID 743261, 2014
Each line names hits and unclear results; the compound was inactive in the other large screens (follow-up assays come after a bar, where shown); ! = not confirmed by another sample. Cut-off read from the data, not from the text of the source, unless noted: active = inhibition above about 11%; inactive = the rest.

C=C(C)C(=O)Nc1cccc(C2=NOC3(C2)C[C@H](C(N)=O)N(C(=O)/C=C/C)C3)c1 (stereo not given in full)	PLCg1 inh 11.5 | PLCg1 ctr inactive | PLCb3 confirm inactive
O=C(COc1ccc(F)cc1)c1ccc2c(c1)CCCC2	PLCg1 inh 9.5 | PLCg1 ctr inactive | PLCb3 confirm inactive
Cc1ccc(CNC(=O)CNC(=O)c2ccc(C(C)(C)C)cc2)n1C	none (no result: HIF activator)
Cc1ccc(S(=O)(=O)N2CCN(CC(=O)NC3CCCc4ccccc43)CC2)cc1C (stereo not given)	PLCg1 inh 11! | PLCg1 ctr inactive | PLCb3 confirm inactive
CC1(C)CC(C2N3CC4(C)CN2CC(C)(C3)C4=O)CCO1 (stereo not given)	PLCg1 inh 13 | PLCg1 ctr inactive | PLCb3 confirm inactive
CCOC(=O)c1sc(NC(=O)C2CC2)cc1C	PLCg1 inh 11.0 | PLCg1 ctr inactive | PLCb3 confirm inactive
COC(=O)COc1ccc(S(=O)(=O)NCc2ccco2)cc1	none
CC(C)CN1C(=O)C(=O)N(CC(=O)Nc2cc(Cl)ccc2Oc2ccccc2)C1=O	PLCg1 inh 20 | PLCg1 ctr inactive | PLCb3 confirm inactive
CCN(CC)S(=O)(=O)c1ccc(/C=C/C(=O)Nc2ccccc2N2CCOCC2)cc1	PLCg1 inh 9.6 | PLCg1 ctr inactive | PLCb3 confirm inactive
CCOc1ccc(NC(=S)N(CCc2c(C)[nH]c3ccccc23)Cc2cccnc2)cc1	none
CC(=O)Nc1cccc(-c2nc3ccc(NC(C)=O)cc3s2)c1	none
CC(=O)OCCCCCCCCCCC[N+]1(C)CCCCC1	none
O=C(Nc1ccc2c(c1)OCCO2)C(=O)c1c[nH]c2ccccc12	none
CN(C)S(=O)(=O)n1cc(/C=C(\NC(=O)c2ccccc2Cl)C(=O)NCCN2CCOCC2)c2ccccc21	PLCg1 inh 12 | PLCg1 ctr inactive | PLCb3 confirm inactive
CC12CCC(=O)N1C(C(=O)Nc1cc(S(=O)(=O)N3CCCCCC3)ccc1OCC(F)(F)F)CS2 (stereo not given)	PLCg1 inh 11.3 | PLCg1 ctr inactive | PLCb3 confirm inactive
COC(=O)C(Cc1ccc(O)cc1)NC(=O)C(C)NC(=O)c1ccc(C(C)(C)C)cc1 (stereo not given)	PLCg1 inh 9.7 | PLCg1 ctr inactive | PLCb3 confirm inactive
COC(=O)[C@]12C[C@H](CC(=O)N3CCN(C(=O)C4CC4)CC3)C(=O)N(Cc3cccc4ccccc34)C1=C[C@H](COCc1ccccc1)O[C@@H]2C	PLCg1 inh 14.1 (no result: HIF activator, AHR act, CR mimetic SO) | PLCg1 ctr inactive | PLCb3 confirm inactive
CC(NC(=O)c1ccc(F)cc1)c1ccc2c(c1)CCCC2 (stereo not given)	PLCb3 inh 13.6, PLCg1 inh 13.1 | PLCg1 ctr inactive | PLCb3 confirm inactive
Nc1nonc1C(=O)NCCNCc1cc(Br)ccc1OCc1ccccc1F	PLCb3 inh 11, PLCg1 inh 9.8 | PLCg1 ctr inactive | PLCb3 confirm inactive
Cc1[nH]n(-c2ccccc2)c(=O)c1CCOC(=O)c1cccc(C(F)(F)F)c1	PLCg1 inh 11 | PLCg1 ctr inactive | PLCb3 confirm inactive
CSc1ccc(CCNC(=O)c2nn(C)c3c2CS(=O)(=O)c2ccccc2-3)cc1	none
N#Cc1ccc(NC(=O)OC2CCC23CCC(c2ccccc2)CC3)cc1 (stereo not given)	none (no result: HIF activator, AHR act, CR mimetic SO)
CN1C=CC(=C[N+](=O)[O-])N(C)C1=O	PLCg1 inh 12 (no result: HIF activator, AHR act, CR mimetic SO) | PLCg1 ctr inactive | PLCb3 confirm inactive
COC(=O)[C@]12C[C@H](CC(=O)NCCCN3CCCC3=O)C(=O)N(Cc3ccccc3)C1=C[C@H](COCc1ccccc1)O[C@@H]2C	none (no result: HIF activator, AHR act, CR mimetic SO)
CCOc1ccc(NC(=O)c2cccc(NC(=O)c3ccccc3)c2)cc1	PLCg1 inh 11 | PLCg1 ctr inactive | PLCb3 confirm inactive
Cc1nc(-c2cccnc2)sc1C(=O)Nc1ccc(F)cc1F	none
CSc1ccc(/C=N/NC(=O)CNc2cccc3ccccc23)cc1	none
CC(C)OC(=O)CSc1nc2c(c(C3CC=CCC3)c1C#N)CCC2 (stereo not given)	PLCg1 inh 9.6 (no result: HIF activator) | PLCg1 ctr inactive | PLCb3 confirm inactive
CCN(CC)c1ccc(/C=N/NC(=O)CC(C)C)cc1	none
Cc1cc(C(=O)NN=Cc2cccc(O)c2)n[nH]1	none (no result: HIF activator, AHR act, CR mimetic SO)
CCC[C@H]1[C@@H](OC(=O)NCc2cccc(Cl)c2)CC[C@@]23CCCN2C(=O)CCC[C@@H]13	none (no result: HIF activator, AHR act, CR mimetic SO)
COCCCNC(=O)C1CC(=O)N(CCc2ccc(OC)c(OC)c2)C1 (stereo not given)	PLCg1 inh 13.7 | PLCg1 ctr inactive | PLCb3 confirm inactive
CC1=NN(c2ccccc2)C(=O)C1C(=S)SC1CC(=O)NC1=O (stereo not given)	none (no result: HIF activator, AHR act, CR mimetic SO)
COc1ccc(CN2CCOCCOCCOCC2)cc1	PLCb3 inh 12.7 | PLCg1 ctr inactive | PLCb3 confirm inactive
COc1cccc(-c2ccc(CN3C(C(C)C)C(=O)N(Cc4cn(CCC5OCCO5)nn4)CCS3(=O)=O)cc2)c1OC (stereo not given)	PLCg1 inh 12.3 (no result: HIF activator, AHR act, CR mimetic SO) | PLCg1 ctr inactive | PLCb3 confirm inactive
CCCCOc1cccc(C(=O)Nc2ccc(NC(=O)c3cccs3)cc2)c1	PLCg1 inh 9.6 | PLCg1 ctr inactive | PLCb3 confirm inactive
Cc1cccc(CN2CCN(C(=O)CCl)CC2)c1	none
O=C(Cc1ccccc1Cl)Nc1cccc(S(=O)(=O)N2CCOCC2)c1	PLCg1 inh 9.9 | PLCg1 ctr inactive | PLCb3 confirm inactive
CCNC(=O)Nc1ccc2c(c1)C(=O)N(C)[C@H]1CC[C@@H](CC(=O)NCCN3CCCC3)O[C@@H]1CO2	none (no result: HIF activator, AHR act, CR mimetic SO)
CC(=O)OC(C(=O)Nc1nccs1)c1ccccc1 (stereo not given)	PLCg1 inh 13.3 | PLCg1 ctr inactive | PLCb3 confirm inactive
CCOc1ccc(NC(=O)CN(C)C(=O)CCCOc2ccc(Cl)c(C)c2)cc1OCC	PLCg1 inh 9.6 | PLCg1 ctr inactive | PLCb3 confirm inactive
O=C(NCCN1CCN(c2ccc([N+](=O)[O-])cc2)CC1)NCc1ccccc1	none
CCCOc1ccc(C(=O)Nc2ccc(NC(=O)c3cccs3)cc2)cc1	none
O=[N+]([O-])c1ccc(-c2c(O)c3ccccc3c3nc4ccccc4nc23)cc1	PLCb3 inh 10.6 | PLCg1 ctr inactive | PLCb3 confirm inactive
CCOc1ccc(C(=O)Nc2ccc3[nH]ncc3c2)cc1	PLCg1 inh 12 | PLCg1 ctr inactive | PLCb3 confirm inactive
